Growth data for 26 compounds are collected here from PubChem BioAssay (NCI).

Some test systems named below: T-47D breast; BT-549 breast; MDA-MB-435 melanoma; SW-620 colon; HCT-116 colon; HCC-2998 colon; KM12 colon; MCF7 breast.
What all share (assay): NCI-60 one-dose screen, 48 h (100 = growth as untreated, 0 = no growth, -100 = all killed)
What all share (conditions): 10 µM unless noted

Structures are written as SMILES. About 83,000 compounds went through this panel and 20% of them were active in at least one assay; those are over-represented in the sample as a whole.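 Method: cells in 96-well plates; compound added at one concentration; 48 h incubation; percent growth measured; values under 10 scored active.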 Unmarked numbers belong to inactive results. Calls of active or inactive are those of the source.

As to `C=C(c1ccc(OC)c(/C=C/C(=O)c2cc(OC)c(OC)c(OC)c2)c1)c1cc(OC)c(OC)c(OC)c1`, the growth in the assay with T-47D breast is 17.2%; in the assay on BT-549 breast, 1.8% (active); in the assay with MDA-MB-435 melanoma, -28.1% (active); in the assay with SW-620 colon, -12.4% (active); in the assay with HCT-116 colon, -62.4% (active); in the assay with HCC-2998 colon, 11.4%. For the same compound, the growth with KM12 colon is -4.59% (active).

In the case of `c1ccc2cc(Cn3cc[n+](Cc4ccc5ccccc5c4)c3)ccc2c1`, the growth in the assay on T-47D breast was -5.37% (active); in the assay with BT-549 breast, 2.35% (active); in the assay with MDA-MB-435 melanoma, 7.71% (active); with SW-620 colon, 58%; with HCT-116 colon it was 41%; in the assay on HCC-2998 colon it was 26.5%. In addition, the growth in the assay on KM12 colon is -1.63% (active).

Regarding `COc1cc2c(cc1OC)CC[N+](CCC[N+](C)(C)C)=C2`, the growth in the assay with T-47D breast is 103%; in the assay with BT-549 breast it was 92.8%; with MDA-MB-435 melanoma it was 103%; with SW-620 colon, 113%; with HCT-116 colon, 95.2%; in the assay with HCC-2998 colon, 89.5%. The growth in the assay with KM12 colon was 103%.

As to `CC1(C)C2=C(C(=O)N1Cc1ccccc1)C(c1ccco1)N(C(=O)C1CCC1)CCN2` (stereo unspecified), the growth with T-47D breast was 90.9%; in the assay on BT-549 breast, 106%; in the assay on MDA-MB-435 melanoma it was 101%; with SW-620 colon, 103%; with HCT-116 colon, 92.6%; in the assay with HCC-2998 colon, 98.4%. In the assay on KM12 colon, the growth was 101%.

Regarding `CC(=O)c1ccc(Nc2nccc(-c3ccc(Cl)cc3)n2)cc1`, the growth in the assay on T-47D breast is 80.2%; in the assay on BT-549 breast, 100%; in the assay on MDA-MB-435 melanoma, 104%; with SW-620 colon, 92.6%; in the assay on MCF7 breast, 76.8%; with HCT-116 colon, 62.9%. In the assay with KM12 colon, the growth is 94.7%.

Take `COc1ccc(C2=C/C(=C\c3ccccc3O)C(=O)N2Cc2ccccc2)cc1`: the growth in the assay with T-47D breast is 68.9%; with BT-549 breast, 70.4%; in the assay on MDA-MB-435 melanoma, -4.21% (active); in the assay with SW-620 colon, 92.2%; in the assay with HCT-116 colon, 72.5%; in the assay with HCC-2998 colon it was 107%. Moreover, the growth in the assay with KM12 colon was 70.3%.

For `C=C1CC[C@@H]2[C@](C)(COC(C)=O)[C@H](OC(C)=O)CC[C@@]2(C)[C@@H]1CC(Nc1ccc(S(=O)(=O)Nc2nccc(C)n2)cc1)C1=CCOC1=O` (stereo partly specified), the growth with T-47D breast is 69.1%; in the assay on BT-549 breast, -2.66% (active); in the assay with MDA-MB-435 melanoma, 0.231% (active); in the assay on SW-620 colon it was -49.6% (active); in the assay with HCT-116 colon, -32.2% (active); in the assay on HCC-2998 colon, 68.2%. The growth in the assay on KM12 colon was 13.2%.

In the case of `O=C(Nc1cccc2c1C(=O)c1cccc(NC(=O)c3ccc(C(=O)Nc4cccc5c4C(=O)c4cccc(NC(=O)c6ccccc6)c4C5=O)cc3)c1C2=O)c1ccccc1`, the growth in the assay with T-47D breast is 101%; in the assay on BT-549 breast, 72.4%; with MDA-MB-435 melanoma it was 112%; in the assay with SW-620 colon, 99.9%; in the assay on HCT-116 colon, 104%; in the assay with HCC-2998 colon, 101%. For the same compound, the growth in the assay with KM12 colon was 102%.

In the case of `COc1cc(OCc2cccc(-c3ccc4c(c3)OCCO4)c2C)cc(OC)c1C=O`, the growth in the assay on T-47D breast is 10.1%; with BT-549 breast, 56.6%; in the assay on MDA-MB-435 melanoma, 52.9%; in the assay with SW-620 colon it was 70.2%; with HCT-116 colon, 44.1%; with HCC-2998 colon it was 70.3%. The growth in the assay with KM12 colon is 78.9%.

Take `COc1ccc(-n2c(=O)n(-c3ccc(-c4nc5ccc(F)cc5s4)cc3)c(=O)c3cccnc32)cc1`: the growth in the assay with T-47D breast was 73.5%; in the assay with BT-549 breast, 99.7%; with MDA-MB-435 melanoma it was 102%; in the assay on SW-620 colon, 106%; with HCT-116 colon, 91.5%; with HCC-2998 colon, 91.4%. For the same compound, in the assay on KM12 colon, the growth was 102%.

For the compound `N=C(N)c1ccc(-c2ccc(-c3ccc(Cl)cc3Cl)s2)nc1`, the growth is 81.2% with T-47D breast; 105% in the assay with BT-549 breast; 62.5% in the assay with MDA-MB-435 melanoma; -63.6% (active) in the assay with SW-620 colon; -69.5% (active) with HCT-116 colon; -33% (active) in the assay with HCC-2998 colon. The growth with KM12 colon was -31.5% (active).

As to `CCCCC1=C(Br)C(=O)c2ncccc2C1=O`, the growth was 71.2% in the assay on T-47D breast; 94.4% with BT-549 breast; 105% in the assay on MDA-MB-435 melanoma; 60.2% in the assay with SW-620 colon; 62.6% in the assay on HCT-116 colon; 108% in the assay on HCC-2998 colon. Also, the growth in the assay on KM12 colon was 96.9%.

Regarding `O=C(/C=C/c1ccc(Cl)cc1)c1ccc(-n2cc(CN3CCN(c4cc5c(cc4F)c(=O)c(C(=O)O)cn5C4CC4)CC3)nn2)cc1`, the growth in the assay on T-47D breast is 93.4%; in the assay on BT-549 breast it was 90%; in the assay on MDA-MB-435 melanoma, 82.2%; with SW-620 colon, 81.7%; in the assay on HCT-116 colon, 2.68% (active); in the assay with HCC-2998 colon, 90.7%. Moreover, the growth in the assay on KM12 colon is 86.4%.

For the compound `CCOC(=O)C1=C(C)N(C)C(=O)N(C)C1c1ccccc1` (stereo unspecified), the growth in the assay with BT-549 breast was 110%; with MDA-MB-435 melanoma it was 89.2%; with SW-620 colon, 97.5%; in the assay on MCF7 breast, 107%; in the assay with HCT-116 colon, 79.4%; in the assay on HCC-2998 colon, 93.2%. In addition, the growth in the assay with KM12 colon was 103%.

Regarding `O=c1oc2ccccc2cc1-c1nn(-c2ccccc2)cc1/C=N/Nc1nc(-c2ccccc2)c(N=Nc2ccccc2)s1`, the growth with BT-549 breast was 61.8%; in the assay with MDA-MB-435 melanoma, -27.8% (active); in the assay on SW-620 colon it was 43.4%; in the assay with MCF7 breast it was 44.3%; in the assay with HCT-116 colon it was 56.9%; in the assay with HCC-2998 colon, 85.6%. Moreover, the growth in the assay with KM12 colon is 44.7%.

For `COc1ccc(NC(=O)c2sc3nc(C)c(C(=O)c4ccccc4)cc3c2N)cc1`, the growth with BT-549 breast is 113%; in the assay on MDA-MB-435 melanoma, 98%; in the assay with SW-620 colon it was 90.9%; in the assay on MCF7 breast, 88.8%; with HCT-116 colon, 108%; with HCC-2998 colon, 103%. Also, the growth with KM12 colon was 95.3%.

For the compound `Cc1ccc2nc(/C=C/c3ccc(N(C)C)cc3)cc(C)c2c1`, the growth in the assay with BT-549 breast was 32.3%; with MDA-MB-435 melanoma, -5.17% (active); with SW-620 colon, 10.9%; in the assay on MCF7 breast it was 10.1%; in the assay on HCT-116 colon, 22.8%; in the assay on HCC-2998 colon, 63.9%. Further, the growth in the assay on KM12 colon was 21.5%.

With `CNC(=O)c1cc(Oc2ccc3nc(NC(=O)NC(C)C)sc3c2)ccn1`, the growth was 86.5% in the assay with BT-549 breast; 0.517% (active) in the assay with MDA-MB-435 melanoma; 53.2% with SW-620 colon; 53.9% in the assay on MCF7 breast; 57.7% in the assay on HCT-116 colon; 79.3% in the assay on HCC-2998 colon. In addition, in the assay on KM12 colon, the growth was 39.3%.

Turning to `O=C(Nc1ncc(Cc2cc(C(F)(F)F)ccc2Cl)s1)C(=S)N1CCOCC1`, the growth is 99% with BT-549 breast; 85.9% in the assay with MDA-MB-435 melanoma; 93.2% in the assay on SW-620 colon; 82% in the assay on MCF7 breast; 81.8% in the assay on HCT-116 colon; 101% in the assay with HCC-2998 colon. In addition, in the assay on KM12 colon, the growth was 97.7%.

With `N#Cc1c(-c2ccc(Cl)cc2)nc(NN=Cc2cccc(Cl)c2)nc1N1CCOCC1`, the growth with BT-549 breast is 93.6%; in the assay on MDA-MB-435 melanoma, 92%; in the assay with SW-620 colon, 53.3%; in the assay on MCF7 breast, 85.9%; in the assay on HCT-116 colon, 70.8%; with HCC-2998 colon it was 105%. The growth in the assay on KM12 colon is 84%.

In the case of `CC(C)=CC(=O)C1C(=O)c2ccccc2C1=O`, the growth with BT-549 breast is 108%; in the assay with MDA-MB-435 melanoma, 98.9%; in the assay on SW-620 colon, 102%; with MCF7 breast it was 93.4%; in the assay with HCT-116 colon, 103%; in the assay on HCC-2998 colon, 111%. In addition, the growth with KM12 colon is 103%.

For `FC(F)(F)c1cccc(-c2nnn(Cc3cc(-c4cccc(Cl)c4)no3)n2)c1`, the growth in the assay with BT-549 breast is 97.7%; with MDA-MB-435 melanoma, 105%; with SW-620 colon, 106%; in the assay with HCT-116 colon it was 96.7%; with HCC-2998 colon, 103%; in the assay with KM12 colon it was 102%.

On to `CCCCCN(CCCCC)CC(O)c1c(Cl)ccc2ccccc12` (stereo unspecified), for which the growth is 105% in the assay on BT-549 breast; 84.2% in the assay on MDA-MB-435 melanoma; 46.1% in the assay on SW-620 colon; 72.2% with MCF7 breast; 37.2% with HCT-116 colon; 70.8% with HCC-2998 colon. In the assay on KM12 colon, the growth was 75.9%.

In the case of `COc1ccc(-c2nc(SCCC(C)C)nc(N/N=C(/C)c3ccc(N)cc3)c2C#N)cc1`, the growth is 96.7% in the assay on BT-549 breast; 104% in the assay on MDA-MB-435 melanoma; 95.2% in the assay with SW-620 colon; 86.1% with MCF7 breast; 94.3% in the assay on HCT-116 colon; 97.4% with HCC-2998 colon. Also, in the assay with KM12 colon, the growth was 92.1%.

As for `Oc1cccc(-c2nc(-c3n[nH]c(=S)n3-c3ccccc3)cc3c2[nH]c2ccccc23)c1`, the growth with BT-549 breast is -15.9% (active); in the assay with MDA-MB-435 melanoma, 3.44% (active); in the assay on SW-620 colon it was 20%; in the assay on MCF7 breast, 17.8%; with HCT-116 colon, 10.6%; in the assay with HCC-2998 colon, -15.2% (active). Moreover, the growth in the assay with KM12 colon was 13%.

On to `O=C(COc1ccc(/C=C2\Oc3ccccc3C2=O)cc1)Nc1nccs1`, for which the growth is 115% in the assay on BT-549 breast; 69.4% with MDA-MB-435 melanoma; 110% with SW-620 colon; 75.6% in the assay on MCF7 breast; 94.5% in the assay with HCT-116 colon; 97.7% in the assay on HCC-2998 colon. Also, the growth in the assay on KM12 colon is 69.7%.
